# Screening data as filed in PubChem BioAssay.
# Compounds with a hit are over-represented: about 3.9% of the library has one in this group of screens.
# D1 ag: Allosteric Agonists of the Human D1 Dopamine Receptor: qHTS; D(1A) dopamine receptor (Homo sapiens), P21728; HEK293 T-REx D1 cells, calcium flux, agonist mode; activation, % at 2 µM; hit rate 1% among 360,000; AID 504660, 2011; in the data active = activation above about 30%; note: 0% is about no effect
#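 Inducible HEK293 T-REx D1 cells, force-coupled to calcium signalling, were plated at 4000 cells/well with tetracycline and held overnight at 30 C. After no-wash calcium dye loading, compound-evoked calcium rise over 180 s flagged agonists.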
# USP2a inh: qHTS Assay for Inhibitors of Ubiquitin-specific Protease USP2a Using CHOP2 as the Reporter. Ubiquitin carboxyl-terminal hydrolase 2 (Homo sapiens), O75604. USP2 core, Ub-CHOP2 coupled fluorogenic reporter, 485/531. Potency, µM (series often up to 38.3 µM), inactives show at the highest dose activity change, negative = inhibition, hits mostly inhibitors. hit rate 0.01% among 330,000;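 note: potency is the fitted concentration of half-maximal effect; plate controls were DMSO wells for no effect and full inhibition by NEM control for full effect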
#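 Deubiquitinase activity read as fluorescence (485/531 nm) after Ub-CHOP2 cleavage activates the enterokinase reporter on its substrate; USP2 core 10nM, Ub-CHOP2 and substrate 25nM each, 30min compound preincubation then 60min RT; data normalized to NEM, curves fitted.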
# GALK inhibitor: qHTS Assay for Inhibitors of Human Galactokinase (GALK); Potency, µM (highest dose often 57.5 µM), without a hit: at the top dose activity change, negative = inhibition, hits mostly inhibitors; P51570; hit rate 0.007% among 270,000; AID 1868, 2009; Purified GALK, Kinase-Glo residual ATP luminescence; note: potency is the fitted concentration of half-maximal effect; % is set by controls: 0 for no effect and ±100 for the full control effect
# Target sequence (P51570 whole entry, looked up): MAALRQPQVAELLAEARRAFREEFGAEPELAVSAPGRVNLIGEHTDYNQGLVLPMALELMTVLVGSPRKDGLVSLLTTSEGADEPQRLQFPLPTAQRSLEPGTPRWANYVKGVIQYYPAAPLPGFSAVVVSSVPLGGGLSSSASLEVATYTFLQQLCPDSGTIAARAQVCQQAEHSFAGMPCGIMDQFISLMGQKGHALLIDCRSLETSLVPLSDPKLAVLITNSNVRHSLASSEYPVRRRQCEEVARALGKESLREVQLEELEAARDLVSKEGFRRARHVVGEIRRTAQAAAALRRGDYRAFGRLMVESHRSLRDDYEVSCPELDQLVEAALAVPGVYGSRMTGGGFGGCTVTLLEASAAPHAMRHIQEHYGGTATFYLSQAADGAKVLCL
#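 Compounds were pin-transferred into ATP buffer (35 uM final), then GALK plus galactose (5 nM, 100 uM final) was added. After 1 h at room temperature, Kinase-Glo Plus was added and luminescence read after 10 min.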
# Eya2 phos inh: qHTS Assay for Inhibitors of the Phosphatase Activity of Eya2; Protein phosphatase EYA2 (Homo sapiens), O00167; recombinant Eya2, OMFP fluorescence dephosphorylation (OMFP is methylfluorescein phosphate); Potency, µM (titrated, usually from 76.9 µM), for the others: top-dose activity, negative = inhibition, most hits filed as inhibitors; hit rate 0.006% among 330,000; AID 488837, 2010; note: potency is the fitted concentration of half-maximal effect; % is set by controls: 0 for no effect and ±100 for the full control effect
#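 Eya2 protein (added as 0.2 uM solution) was preincubated with compound for 10 min at ambient temperature in 50 mM HEPES pH 7.5, 50 mM NaCl, 5 uM MgCl2, 0.05% BSA, 1 mM DTT. OMFP (added at 50 uM) then reacted 10 min; fluorescence read at 485/525 nm.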
# D1 PAM: Potentiators of Human D1 Dopamine Receptor: qHTS. hit rate 0.036% among 360,000. HEK293 TREx D1 cells, calcium flux, dopamine EC20 potentiation. AID 504651, 2011. potentiation, % at 10 µM. D(1A) dopamine receptor (Homo sapiens), P21728; in the data active = potentiation above about 30%; note: 0% is about no effect
# D1 antagonist: Antagonist of Human D 1 Dopamine Receptor: qHTS; AID 504652, 2011; hit rate 3.2% among 360,000; D(1A) dopamine receptor (Homo sapiens), P21728; HEK293 TREx D1 cells, calcium flux, dopamine EC80; hits give low values; activity change, negative = inhibition, % at 10 µM; in the data active = activity change below about -30%; note: % is set by controls: 0 for no effect and ±100 for the full control effect
#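 HEK293 T-REx cells expressing inducible, force-coupled D1 receptor; no-wash Ca dye, 30–90 min RT. Cmpd → 180 s read at 1 Hz → EC80 DA → 180 s read.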
# Active calls of the source: *; ? = inconclusive; / = no result given; ! = a repeat was not active. Unless noted, calls come from the whole dose curve; as a rule, active = well fitted inhibition curve with a large enough effect; inconclusive = small, poorly fitted or top-dose-only effect, or effect the other way; inactive = flat fitted curve, though single readings scatter.
SMILES,D1 ag,USP2a inh,GALK inhibitor,Eya2 phos inh,D1 PAM,D1 antagonist
COc1ccccc1NC(=O)CSc1nnc(Cc2cccn2C)n1CCc1ccccc1,3,4%,3%,-14%,-7,-31*
CS(=O)(=O)c1ccc(C(=O)OCC(=O)NC(=O)C2COc3ccccc3O2)cc1[N+](=O)[O-] (configuration not stated),/,0%,/,-22%,/,/
Cc1ccccc1OCCn1c(C)nc2ccccc21,14,0%,-3%,-10%,-10,-41*
CC(C)c1ccccc1NC(=S)NC1CCN(Cc2ccccc2)CC1,10,2%,3%,-5%,-4,8
CC(=O)N1CCCc2cc(S(=O)(=O)NCc3ccc(C)cc3)ccc21,11,0%,2%,-5%,-14,-37*
Cc1ccc(-n2ncc3c(N4CCN(C)CC4)ncnc32)cc1,3,/,/,/,-1,-30*
O=C1NC(=S)S/C1=C\c1ccc2ccccc2c1,3,0%,-13%,-3%,-2,-31*
CCOC(=O)/C(C#N)=C(C)/C=C1\Sc2ccccc2N1CC,45*,?,1%,4%,-6,10
CCOc1ccccc1CNC(=O)CCn1ccc2cc(S(=O)(=O)N3CCCCC3)ccc21,48*!,1%,-4%,-7%,3,9
Cc1ccc(N/C(N)=N/c2nc3c(c(=O)[nH]2)CCCC3)c(C)c1,1,1%,/,4%,-8,4
O=[N+]([O-])c1ccc(Sc2ccccn2)nc1,2,-2%,-1%,7%,6,-68*
COc1ccc(CCNc2ncnc3c2c(-c2ccccc2)cn3-c2ccc(F)cc2)cc1OC,6,/,/,/,-3,-16
O=C(NCCc1ccc(Cl)cc1)C1COc2ccccc2C1 (configuration not stated),0,/,/,/,6,-4
CSc1ccccc1NC(=O)C1=CC(c2ccc(C)cc2)=NS(=O)(=O)N1C,2,2%,/,-2%,1,-8
COCC(C)N1CCC(Oc2ccc(C(=O)N3CCCC3)cc2)CC1 (configuration not stated),2,-1%,6%,-9%,-2,2
CC(C)(C)C(=O)N1CCN(c2nc3ccc(Cl)cc3s2)CC1,3,0%,4%,6%,-3,-43*
COc1ccc(C(=O)NCCSC2CCCCC2)cc1,1,-6%,6%,4%,-5,-43*
Cc1ccc(C(=O)CC2(O)C(=O)N(Cc3ccccc3)c3ccccc32)o1 (configuration not stated),0,-1%,-7%,-10%,6,-14
CNNC(=S)Nc1cccc(C(F)(F)F)c1,0,4%,-3%,-2%,-1,3
Nc1ccc(SCC(=O)Nc2cccc([N+](=O)[O-])c2)cc1,5,5%,0%,-1%,-8,-49*
O=C(Nc1ccc(OCc2cc(=O)n3c4c(sc3n2)CCCC4)cc1)c1ccc(F)cc1,2,/,/,/,3,9
Cc1cc(C(F)F)n2nc(C(=O)Nc3cccc(C(F)(F)F)c3)nc2n1,-1,-1%,0%,-6%,-5,-40*
CCc1nc2cccnc2n1-c1ccc(CC(=O)Nc2ccccc2Cl)cc1,5,/,/,/,-3,-3
O=C(O)C(c1ccccc1)N1C(=O)/C(=C\c2ccc(-c3ccc(Br)cc3)o2)SC1=S (configuration not stated),66*,3%,-20%,?,27,68
CCOc1ccc(NC(=O)CSc2nc(C)c(C(=O)Nc3ccccc3)c(-c3ccc(Cl)cc3)c2C#N)cc1,2,/,/,/,-1,-20
SMILES,D1 ag,USP2a inh,GALK inhibitor,Eya2 phos inh,D1 PAM,D1 antagonist
COC(=O)c1ccc(NC(=S)N2CCN(Cc3ccccc3)CC2)cc1,17,-2%,/,-15%,-6,-43*
Cc1ccccc1S(=O)Cc1ccc(C(=O)NC2CCCCCC2)o1 (configuration not stated),-1,/,/,/,1,-9
O=C(NCCc1ccccc1)c1cc(-c2ccccc2)nc2n[nH]c(-c3ccccc3)c12,1,/,/,/,3,-3
CCC(=O)Nc1sc2c(c1C(=O)Nc1cccc(C)c1)CCCC2,0,/,/,/,-3,-5
COc1cc(NC(=O)c2ccco2)c(OC)cc1NC(=O)Nc1ccc(Cl)cc1,2,1%,1%,-2%,-5,-44*
CCCCCn1c(=O)[nH]c2cc(C(=O)Nc3ccc(F)c(F)c3)ccc2c1=O,1,/,/,/,1,7
Cn1nnnc1Sc1ncnc2scc(-c3ccccc3C#N)c12,-1,/,/,/,6,-11
COc1cc(OC)c2c(C)c(Cl)c(=O)oc2c1,-1,1%,1%,3%,-10,-36*
Cc1c(C(=O)NCCSCc2c(Cl)cccc2Cl)cccc1[N+](=O)[O-],44*,-4%,-1%,?,-6,-32*
CCCCn1nnnc1SCC(=O)NCc1ccco1,3,/,3%,/,-11,-33*
CN(C)CCCN(C(=O)c1ccc(C(=O)c2ccccc2)cc1)c1nc2ccc(F)cc2s1,70*,-1%,7%,-4%,-10,-33*
Cc1ccccc1/C=C/C1=NCCN1,0,0%,/,5%,-7,-43*
CCC(=O)N(CC)c1nc(-c2cc(OC)ccc2OC)cs1,34*,-2%,-4%,5%,-3,30
O=C(Nc1cccc(O)c1)c1cc(-c2cccs2)on1,9,0%,-1%,-8%,-8,-38*
CCCNc1ncnc2c1cnn2-c1ccc(OC)cc1,0,4%,1%,5%,-2,-12
Cc1cc(C)n(-c2ccc(Cl)c(C(=O)Nc3ccc(OC(F)(F)F)cc3)n2)n1,1,3%,3%,14%,-1,-36*
CCC1Oc2ccccc2N(CC(=O)NCCCN2CCCC2)C1=O (configuration not stated),4,0%,1%,-5%,-1,2
Cc1ccc(CNC(=O)CSc2nnc(C)c3c(C)n(-c4ccccc4)nc23)cc1,1,/,/,/,1,11
O=C(CSc1nc2c([nH]c3ccccc32)c(=O)n1-c1ccccc1)c1ccc(Cl)cc1,-1,/,/,/,0,-15
